# Source: PubChem
# This is a sample that favours compounds with a hit; in the whole collection about 1.3% have one here.
# Akt phos inh = blocks phosphorylation of Akt | Neuro2A IGF-stimulated pAkt S473 HTRF, 20 min; stronger effect = lower value | activity change, % for hits at 50 µM | actives 0.32% (n = 360,000) | AID 651550; in the data active = activity change below about -80%; inconclusive = mostly about -51% to -80%; note: % is set by controls: 0 for no effect and ±100 for the full control effect
#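 Neuro2A cells in DMEM with 0.5% FBS, overnight at 37 deg C, given compound at single 50 µM final, then IGF (6 nM final) for 20 min at 37 deg C. Lysed; phospho-Akt Ser473 by HTRF after 24 h, 665/615 ratio.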
# gsp ag = gsp mutant agonism; gsp mutant cells, cAMP HTRF, 30 min; Potency, µM (highest dose often 76.9 µM), without a hit: at the top dose activation (cAMP increase), most hits filed as activators; actives 0.13% (n = 340,000); AID 624287; active = well fitted activation curve with a large enough effect; inconclusive = small, poorly fitted or top-dose-only effect, or another doubt; inactive = no such curve, though single readings can be large or run the other way; cell line not stated here;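 note: phosphodiesterase inhibitor Ro 20-1724 added with compounds to block cAMP breakdown; potency is the fitted concentration of half-maximal effect; nearly all actives have a fitted effect of over 60% in size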
#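 Cells stably selected in G418 were plated at 2000/well, grown 16-24 hr, then given compounds in DMSO with the PDE inhibitor […] (300 uM solution added) for 30 min at 37C; cAMP was read by HTRF.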
# RXFP1 antagonist = RXFP1 (human) relaxin receptor antagonism | AID 1259400 | actives 0.59% (n = 350,000) | HEK293-RXFP1, relaxin-stimulated cAMP HTRF, 30 min; stronger effect = lower value | activity change, negative = inhibition, % at 57.5 µM | Q9HBX9;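 active = activity change of -60% or lower, but not beyond a set lower limit; inconclusive = change between -60% and -40%, or beyond the set limit; inactive = change above -40%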; note: % is set by controls: 0 for no effect and ±100 for the full control effect
# RXFP1 agonist = activates the human relaxin receptor RXFP1; Q9HBX9; actives 0.3% (n = 370,000); Potency, µM (doses to about 57.5 µM), for the others: at the highest dose activation, actives largely listed as activators; HEK293T-RXFP1 cAMP TR-FRET, 30 min; response scale: percent of porcine relaxin response, buffer zero; AID 2676; active = well fitted activation curve with a large enough effect; inconclusive = small, poorly fitted or top-dose-only effect; note: potency is the fitted concentration of half-maximal effect; % is set by controls: 0 for no effect and ±100 for the full control effect; nearly all actives have a fitted effect of over 60% in size
#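 HEK293 cells stably expressing RXFP1, treated 30 min at 37C with compounds plus PDE4 inhibitor Ro 20174; cAMP measured by HTRF TR-FRET. Normalized to buffer and 29 nM porcine relaxin; EC50 by Hill fit.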
# gsp antagonist = antagonizes gsp, the McCune-Albright syndrome mutation; Potency, µM (titrated, usually from 76.9 µM), for inactives: top-dose activity change, negative = inhibition, most hits filed as inhibitors; gsp-mutant cells, cAMP HTRF, 30 min; AID 624288; actives 0.4% (n = 340,000); calls by dose curve; cell line not stated here;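 note: intracellular cAMP measured with PDE inhibitor Ro 20-1724 present during compound exposure; potency is the fitted concentration of half-maximal effect; % is set by controls: 0 for no effect and ±100 for the full control effect; nearly all actives have a fitted effect of over 65% in size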
#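 HTRF cAMP measurement after 30 min RT detection following 30 min, 37C compound treatment alongside […] (added as 300 uM solution) in G418-selected cells seeded at 2000/well and grown 16–24 h.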
# TSHR antagonist = human thyrotropin receptor antagonism | activity change, negative = inhibition, % at 11.5 µM | P16473 | actives 0.2% (n = 330,000) | TSHR-expressing cells, TSH-stimulated cAMP HTRF, 2 h; stronger effect = lower value;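 active = activity change below a set negative limit, meaning inhibition stronger than a set level, cut at about -70% in these data; inconclusive = activity change between two set negative limits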; note: % is set by controls: 0 for no effect and ±100 for the full control effect
#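 Inhibition of cAMP made by TSHR-expressing cells under TSH stimulation (4nM final, EC80; 2 h, 37 deg C) is quantified with a one-step lysis HTRF kit, anti-cAMP cryptate versus cAMP-d2.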
# * marks the source's active call; other numbers are inactive results; i = inactive; ? = inconclusive; . = no result given; [ ] = dose if it differs, or a comment.
SMILES,Akt phos inh,gsp ag,RXFP1 antagonist,RXFP1 agonist,gsp antagonist,TSHR antagonist
Cc1ccc(-c2nc3cc(NC(=O)C(C)C)ccc3o2)cc1,i,21%,-11,-3%,-7%[15.4 µM],1
O=C(Nc1cc(C(F)(F)F)ccc1N1CCOCC1)c1cccnc1Cl,-111%*,-3%,-2,0%,-9%,-6
COC(=O)[C@]1(Cc2ccccc2)N[C@H](CN(C)S(=O)(=O)c2ccc(C(C)(C)C)cc2)[C@@H]2C(=O)N(C)C(=O)[C@@H]21,i,.,.,.,-12%,12
Cc1ccc(S(=O)(=O)/N=C2/NC(=O)/C(=C/c3ccc(Br)o3)S2)cc1,i,-86%,1,0%,-12%,-25
COc1ccc(CC(=O)NCCN2CCCC2)cc1,-121%*,15%,4,-1%,-9%,37
O=C(CN1CCN(Cc2ccccc2)CC1)Nc1ccccc1-c1ccccc1,i,14%,0,1%,-3%,-14
COC(=O)c1ccc(COc2ncnc3ccccc23)o1,i,14%[15.4 µM],8,16µM*,13%,15
COc1ccc(-n2c(=S)[nH]c3cc(C(=O)Nc4ccc(F)cc4)ccc3c2=O)c(OC)c1,i,5%,?,3%,40µM*,-6
c1ccc2c(c1)oc1c(NCCCN3CCOCC3)ncnc12,-109%*,?,-7,2%,8%,2
CC(=O)Nc1ccc(S[C@@H](CCN2CC[C@H](O)CCC2=O)c2ccccc2)cc1,i,6%,.,-4%,50µM*,1
COc1ccccc1Oc1ccc2c(c1)C(=O)N(c1cccc3ncccc13)C2=O,i,-3%[15.4 µM],-89*,2%,?,-33
Cc1ccccc1OC(=O)c1cccc(S(=O)(=O)N2CCN(C)CC2)c1,i,20%,-4,0%,-10%,-3
Cc1ccc(C2(c3noc(CN4CCC(C(=O)N5CCOCC5)CC4)n3)CCCC2)cc1,i,-17%,8,2%,2%,7
COc1ccc(-c2cc(C(=O)NCc3ccc(Cl)cc3)no2)cc1OC,-92%*,3%,5,1%,12%,3
O=C(COC(=O)c1ccc(S(=O)(=O)N2CCCCC2)cc1)NCc1ccccc1,i,-2%[15.4 µM],-17,.,-2%,4
O=C(c1cc(COc2ccc3ncccc3c2)on1)N1CCCC1,i,2%[15.4 µM],2,18%,-15%,-32
CCN(CC)S(=O)(=O)c1cc(NC(=O)c2ccc3c(c2)NC(=O)C(C)S3)ccc1C (stereo unspecified),i,-30%,-76*,0%,?,-30
CC(=NC1CC1)c1c(-c2ccccc2)[nH]n(-c2nc3ccccc3s2)c1=O,i,?,-9,0%,-4%,5
CCN(CC)c1ccc(C(=O)NNC(=O)c2cccn2C)cc1,i,-34%[15.4 µM],9,0%,4%,31
COc1ccccc1OCC(=O)NNC(=O)C1CCN(c2ncnc3sc(C)c(C)c23)CC1,i,28%,-6,1%,-24%,5
Cc1nc(-c2ccc(F)cc2)c(CC(=O)N(C)CC(=O)Nc2ccc(Cl)c(C(F)(F)F)c2)s1,i,20%,-10,.,32µM*,.
COc1ccc(Cl)cc1-c1n[nH]c(=S)o1,i,14µM*,-5,6.3µM*,-1%,63
COc1ccccc1N1CCN(Cc2cc(=O)c(OCC(=O)NC(C)C)co2)CC1,i,20%,-1,2%,8%,-7
CS(=O)(=O)c1ccc(C(=O)OCC(=O)NCc2cccs2)cc1[N+](=O)[O-],i,-1%[15.4 µM],-101*,.,-3%,?
CC(=O)Nc1cc(C(=O)N2CCCC2)ccc1Sc1ccc(C)cc1,i,17%,-15,4%,20µM*,-4
Cc1ccc2nc(SCCCCOc3ccccc3)[nH]c2c1,i,-4%,-3,4%,40µM*,-13
CC(=O)NC(Cc1cccc(F)c1)C(=O)NC1CCN(C(=O)Nc2ccccc2)CC1 (stereo unspecified),i,-2%[15.4 µM],-1,-1%,-15%,-5
Cc1ccc(N(CC(=O)Nc2c(C)n(C)n(-c3ccccc3)c2=O)S(C)(=O)=O)cc1C,-109%*,20%,-1,-2%,-4%,-17
